Source: PubChem BioAssay
PAX8 reporter: PAX8 transcriptional activity inhibition. inhibition, % at 12.6 µM. 360,000 compounds, 1.2% hits. RMG-I TPO-luciferase reporter, SteadyGlo, 24 h. AID 652154;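 active means mean replicate inhibition at least 60% with every replicate also reaching 60%; inconclusive means only one of the two criteria is met; inactive means mean below 60% and not all replicates reaching 60%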;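 further: luciferase light reporting Pax8 driven TPO promoter activity; plate controls were median of neutral control wells for no effect and mitoxantrone controls for full effect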
EWS-Fli inh: blocks EWS/Fli oncoprotein-driven transcription; A673 NR0B1-luciferase reporter, viability-normalised; inhibition, % at 12.6 µM; 350,000 compounds, 0.67% hits; AID 651661;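 active means mean inhibition of at least 50% after viability correction, with every replicate also passing that limit; inconclusive means mean reaches 50% but only one of two replicates passes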;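 further: firefly luciferase signal divided by Alamar Blue viability fluorescence both relative to DMSO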
ABHD5-PLIN5 inh: inhibitors of human ABHD5-perilipin-5 interaction | Q00G26+Q8WTS1 | Split G. princeps luciferase complementation, luminescence, 4 h | inhibition, % at 4 µM | 360,000 compounds, 0.78% hits;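 active means inhibition above the mean inhibition across every tested compound plus 3 SD, cut at about 22% in these data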;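 further: 0% = DMSO only wells and the 100% control is not disclosed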
Target sequence (Q00G26 whole entry, looked up): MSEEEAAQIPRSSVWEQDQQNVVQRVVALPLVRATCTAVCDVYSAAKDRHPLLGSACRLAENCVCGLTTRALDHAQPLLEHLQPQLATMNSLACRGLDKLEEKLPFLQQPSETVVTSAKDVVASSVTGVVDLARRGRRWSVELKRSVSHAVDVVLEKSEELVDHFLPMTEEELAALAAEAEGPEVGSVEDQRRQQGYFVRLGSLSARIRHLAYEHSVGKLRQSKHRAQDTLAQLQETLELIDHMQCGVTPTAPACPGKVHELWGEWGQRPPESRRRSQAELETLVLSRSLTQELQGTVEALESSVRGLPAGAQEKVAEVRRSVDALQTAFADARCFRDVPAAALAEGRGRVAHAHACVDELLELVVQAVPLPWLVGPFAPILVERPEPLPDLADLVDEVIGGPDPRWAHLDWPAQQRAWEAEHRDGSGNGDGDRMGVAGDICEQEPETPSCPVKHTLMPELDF
Target sequence (Q8WTS1 whole entry, looked up): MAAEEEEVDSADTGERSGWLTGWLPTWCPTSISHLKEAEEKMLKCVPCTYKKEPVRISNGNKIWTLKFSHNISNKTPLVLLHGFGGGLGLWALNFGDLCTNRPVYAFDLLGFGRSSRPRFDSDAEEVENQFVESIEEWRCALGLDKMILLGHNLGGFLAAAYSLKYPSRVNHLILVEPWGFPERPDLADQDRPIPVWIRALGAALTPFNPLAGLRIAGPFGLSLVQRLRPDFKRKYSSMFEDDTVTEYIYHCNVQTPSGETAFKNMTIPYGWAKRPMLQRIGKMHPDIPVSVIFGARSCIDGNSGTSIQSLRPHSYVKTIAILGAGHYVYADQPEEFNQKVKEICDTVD
Peg3 promoter: Peg3 promoter activity inhibition; inhibition, % at 20 µM; HeLa PEG-Prom luciferase reporter, luminescence, overnight; 360,000 compounds, 1.7% hits;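 active means inhibition of at least 50% at 20 µM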
Shn3 3UTR inh: Schnurri-3 reporter inhibition in Clone20 osteoblasts | Clone20 osteoblast Shn3 3'UTR firefly luciferase, 24 h | inhibition, % at 12.5 µM | 360,000 compounds, 0.52% hits | AID 588674;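 active means mean inhibition of at least 75% with every replicate also reaching 75%; inconclusive means mean inhibition at least 75% but some replicate below; inactive means mean inhibition below 75%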;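 further: 0% = median of neutral control wells and 100% = pilot-screen positive control compound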
TRPM1 prom inh: reduces MITF-dependent TRPM1 promoter luciferase signal; SK-MEL-5 TRPM1 promoter luciferase, 24 h; inhibition, % at 12.5 µM; 330,000 compounds, 0.83% hits;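 active means mean inhibition across replicates of 60% or more, whatever share of single replicates reaches that level; inconclusive means some that reach 60%, reason not given; inactive means mean inhibition across replicates below 60%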
The depositor's hits bear a star; ? = inconclusive; . = no result given; ! = not active in a repeat. Hits are enriched below; roughly 3% of the tested compounds scored in any of these assays.

SMILES | PAX8 reporter | EWS-Fli inh | ABHD5-PLIN5 inh | Peg3 promoter | Shn3 3UTR inh | TRPM1 prom inh
COC(=O)C[C@@H]1C[C@@H]2c3cc(NC(=O)NC4CCCCC4)ccc3O[C@@H]2[C@@H](CO)O1 | 1 | -5 | . | . | . | .
CCSc1ccc(-c2cc(NC=O)c3ncc(-c4cccc(C(=O)NCCN(C)C)c4)n3c2)cc1 | 99* | ? | 19 | 89* | -11 | .
COc1ccccc1N1CCN(C2=Nc3cccc4cccc2c34)CC1 | -123 | -103 | 1 | -187 | 3 | -95
O=C(CCl)NC(=O)NC12CC3CC(CC(C3)C1)C2 | 8 | 12 | 8 | 63* | -9 | 24
C[C@H](CO)N1C[C@H](C)[C@H](CN(C)S(=O)(=O)c2ccc(Cl)cc2)Oc2ccc(NC(=O)Nc3ccc4c(c3)OCO4)cc2CC1=O | . | 61* | . | . | . | .
C[C@H]1CN([C@@H](C)CO)C(=O)Cc2cc(NC(=O)CCCCCC(=O)Nc3ccccc3N)ccc2O[C@@H]1CN(C)Cc1ccc(-c2ccccc2)cc1 | -2 | -16 | . | . | . | .
COC(=O)C1=C(C(=O)OC)[C@]2([C@@H]3CC=CCN[C@@H](Cc4ccccc4)C(=O)N3Cc3ccccc3)C=C[C@H]1O2 | 12 | 8 | -4 | -111 | 18 | 4
O=C(C[C@H]1CC[C@H](NS(=O)(=O)c2ccccc2)[C@H](CO)O1)NCCN1CCCCC1 | 12 | 4 | . | . | . | .
CCS(=O)(=O)c1ccc(N=Nc2ccc(O)c3ncccc23)c(OC)c1 | 97* | 11 | 11 | 48 | 95* | 66*
CO[C@@H]1CN(C)C(=O)c2ccc(NC(=O)c3cc(C)on3)cc2OC[C@@H](C)N(C(C)=O)C[C@@H]1C | . | 1 | . | . | . | .
Oc1ccc(C[C@H]2CN([C@@H](Cc3ccccc3)CN3CCC[C@@H]3CN3C(=S)NC[C@@H]3Cc3ccccc3)C(=S)N2CC2CCCCC2)cc1 | 13 | 8 | 5 | -1 | -5 | .
O=c1cc(-c2ccccc2)oc2ccc(Br)cc12 | -194 | -6 | 9 | -277 | -64 | -47
Cc1ccc(Nc2nnc(SCC(=O)c3ccc(Br)s3)s2)c(C)c1 | 10 | -1 | -6 | 14 | 12 | 11
CC(=O)NC(CCc1ccc(Cl)c(Cl)c1)c1cccc(O)c(=O)c1 (stereo not drawn) | 91* | -3 | 3 | 34 | ? | .
C[C@H]1CN([C@@H](C)CO)C(=O)c2cc(NC(=O)Cc3ccccc3)ccc2O[C@@H]1CN(C)Cc1ccc(C(F)(F)F)cc1 | 67* | -1 | . | . | . | .
O=[N+]([O-])c1cnc(Sc2ccncn2)s1 | 120* | ? | 18 | 110* | 28 | 83*
O=C(COc1ccc2ccccc2c1)N1c2ccccc2Sc2ccccc21 | . | . | 1 | 20 | -5 | 6
COc1cccc(/C=C2\CCc3ccccc3C2=O)c1 | -32 | 31 | 7 | -175 | -22 | -75
C[C@H]1CN([C@@H](C)CO)C(=O)Cc2cc(NC(=O)Nc3ccc(C(F)(F)F)cc3)ccc2O[C@@H]1CN(C)S(=O)(=O)c1cn(C)cn1 | 12 | 0 | . | . | . | .
CC(C)(C)[S@@](=O)N1Cc2cc(C(=O)N[C@H]3CCN(Cc4ccccc4)C3)nc(-c3cccc(-c4cccnc4)c3)c2[C@H]1CCO | -1 | 2 | . | . | . | .
COc1ccccc1NC(=O)N(C)C[C@@H]1Oc2ncc(C#CC(C)C)cc2C(=O)N([C@@H](C)CO)C[C@H]1C | -3 | 1 | . | . | . | .
Cc1ccc(C)c(C(=O)Cn2ncc(Cl)c(Cl)c2=O)c1 | . | . | 0 | 109* | 66 | 75*
CCCCC[C@@H](C)N1C[C@H](COCc2ccccc2)Oc2cc(N3CC[C@@H](N(C)C)C3)ccc2S1(=O)=O | 84* | 42 | 8 | . | . | .
Cc1ccc(C23CC4CC(CC(NC(=O)NCCN(C)C)(C4)C2)C3)cc1 | 9 | . | 14 | 34 | -6 | 20
COc1cc(OC)c2c(-c3cccc(-c4ccc(OC)c(F)c4)c3)cc(=O)oc2c1 | 89* | 39 | -1 | -38 | -9 | 53
SMILES | PAX8 reporter | EWS-Fli inh | ABHD5-PLIN5 inh | Peg3 promoter | Shn3 3UTR inh | TRPM1 prom inh
C[C@H](CO)N1C[C@H](C)[C@H](CN(C)Cc2ccc3c(c2)OCO3)OCCCC[C@H](C)Oc2ccc(NS(=O)(=O)c3ccc(Cl)cc3)cc2C1=O | 76* | 10 | . | . | . | .
CC(=O)Nc1ccc(-c2ccnc3c2CC(C(=O)NCc2ccco2)O3)cc1 (stereo not drawn) | ? | 62* | 1 | -16 | 6 | .
COc1ccc(S(=O)(=O)N(C)C[C@H]2OCCCC[C@H](C)Oc3ccc(NS(=O)(=O)c4c(C)noc4C)cc3C(=O)N([C@H](C)CO)C[C@@H]2C)cc1 | 12 | 5 | . | . | . | .
C[C@H]1CN([C@@H](C)CO)C(=O)c2cc(-c3ccncc3)cnc2O[C@H]1CN(C)C(=O)Cc1cccnc1 | -1 | -7 | . | . | . | .
CCN(C[C@H]1[C@@H](c2ccccc2)[C@H](CO)N1CC1CC1)C(=O)c1ccccn1 | 6 | -6 | . | . | . | .
C[C@@H]1CCCCO[C@H](CN(C)Cc2ccccc2)[C@H](C)CN([C@H](C)CO)C(=O)c2cc(NC(=O)Nc3ccc(C(F)(F)F)cc3)ccc2O1 | 107* | 27 | . | . | . | .
CC1CC(C)(C)Nc2ccc(N=O)cc21 (stereo not drawn) | 60 | 37 | -13 | 84* | 93* | 61*
C[C@H](CO)N1C[C@H](C)[C@H](CN(C)C(=O)Nc2ccc(F)cc2)Oc2ccc(NC(=O)Nc3ccc4c(c3)OCO4)cc2C1=O | -9 | -12 | . | . | . | .
Cc1c(C(=O)N(C)CC(=O)Nc2cccc(F)c2)oc2c(Cl)cccc12 | 12 | 14 | -5 | 36 | -11 | 15
NC(Cc1ccc(Cl)cc1)c1csc(Nc2ccc(S(N)(=O)=O)cc2)n1 (stereo not drawn) | 16 | -6 | 6 | 24 | 0 | .
Cn1c(-c2ccccc2)cc2c3no[n+]([O-])c3ccc21 | . | . | 3 | -159 | 92* | 32
Cc1ccc(S(=O)(=O)Nc2ccc3c(c2)CC(=O)N([C@@H](C)CO)C[C@H](C)[C@H](CN(C)C(=O)Nc2ccc(C(F)(F)F)cc2)O3)cc1 | -18 | 14 | . | . | . | .
Cc1cccc(S(=O)(=O)N2[C@@H]3CNC[C@H]2C3c2ccc(-c3ccncc3)cc2)c1 (stereo partly drawn) | -2 | 65*! | . | . | . | .
C[C@H](CO)N1C[C@H](C)[C@H](CN(C)C(=O)NC2CCCCC2)Oc2cc(C#Cc3ccc(F)cc3)ccc2S1(=O)=O | 91* | 6 | . | . | . | .
CC(=O)Nc1ccc2c(c1)Cc1ccc(Cl)cc1-2 | -27 | -76 | -2 | -191 | -49 | -47
CNC(=O)C[C@H]1CC[C@@H]2[C@@H](COc3ccc(NC(=O)c4ccc(F)cc4)cc3C(=O)N2C)O1 | -16 | -6 | . | . | . | .
CCN1/C(=C/C=C/C=C/C=C/c2sc3ccccc3[n+]2CC)Sc2ccccc21 | 10 | 23 | 7 | 43 | 78 | 95*
O=C(CSc1ncnc2c1oc1ccccc12)Nc1nc2ccccc2s1 | 0 | -12 | 4 | 56* | 1 | 15
N#Cc1c(NCCN)nc(-c2ccccc2)c2c1CCCC2 | . | . | 4 | 67* | -4 | -2
